Drawing on PubChem BioAssay, this text covers z-score and composite z-score for 9 molecules.

A short description of test [1]: A549 cell viability effects, profiling panel, calcein-AM fluorescence, 48 h, basal (AID 1162). Also: test concentration not given here. Conditions: higher = more signal.
Test [2] in a line: adipocyte viability effects, profiling panel, cell-based, 3T3-L1 adipocytes, calcein-AM fluorescence, 48 h, basal (AID 1163). Also: test concentration not given here. Conditions: 3T3-L1 adipocytes viability, higher = more signal.
The nature of test [3]: HepG2 cell viability effects, profiling panel, calcein-AM fluorescence, 48 h, basal (AID 1164). Also: test concentration not given here. The settings on record: higher = more signal.
The nature of test [4]: MM1S cell viability effects, profiling panel, calcein-AM fluorescence, 48 h, basal (AID 1165).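 Also: viability of MM1S multiple myeloma cells under basal unstimulated conditions; test concentration not given here.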 The settings on record: higher = more signal.
A short description of test [5]: basal RPMI8226 viability, no added stimulus, profiling panel, cell-based, calcein-AM fluorescence, 48 h, PK04 Diversity Set (AID 1166).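 Also: cells grown under basal conditions without added stimulus; test concentration not given here.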 The settings on record: RPMI8226 myeloma viability, higher = more signal.
A short description of test [6]: basal HepG2 mitochondrial membrane potential changes, profiling panel, cell-based, JC-1 fluorescence, 24 h, 100 nL compound (AID 1167). Also: test concentration not given here. The settings on record: higher = more signal.
A short description of test [7]: basal 3T3-L1 adipocyte mitochondrial potential changes, profiling panel, cell-based, JC-1 fluorescence, 3T3-L1 adipocytes, 24 h, 100 nL compound (AID 1168). Also: test concentration not given here. Conditions: JC-1 mitochondrial fluorescence, higher = more signal, called active from +8 up or from −8 down.
Test [8] in a line: basal RPMI8226 mitochondrial membrane potential changes, profiling panel, cell-based, JC-1 fluorescence, 24 h, 100 nL compound (AID 1169). Also: test concentration not given here. The settings on record: RPMI8226 myeloma, JC-1 mitochondrial potential fluorescence, higher = more signal.
Test [9] in a line: basal MM1S mitochondrial membrane potential changes, profiling panel, cell-based, JC-1 fluorescence, 24 h, 100 nL compound (AID 1170). Also: test concentration not given here. Conditions: higher = more signal.
A short description of test [10]: A549 lung cancer cell viability effects, profiling panel, resazurin fluorescence, 24 h, PK04 Diversity Set (AID 1171). Also: test concentration not given here. The settings on record: higher = more signal, called active from +8 up or from −8 down. In general terms: Resazurin is reduced to fluorescent resorufin, in cell work by metabolically active cells.
Test [11] in a line: HepG2 liver cancer cell viability effects, profiling panel, resazurin fluorescence, 24 h, PK04 Diversity Set (AID 1172). Also: test concentration not given here. Conditions: higher = more signal.
Test [12] is described as follows: basal S. cerevisiae growth modulation, no modifier, primary screen, OD600, strain BY4716, 24 h, basal condition (AID 1173). The settings on record: OD600, 24 h, higher = more signal, called active from +8 up or from −8 down.
Test [13] is described as follows: MM1S myeloma cell viability, profiling panel, resazurin fluorescence, basal, 24 h, PK04 Diversity Set (AID 1174).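 Also: MM1S multiple myeloma cell line; test concentration not given here.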 Conditions: higher = more signal, called active from +8 up or from −8 down.
Test [14] has as its target Dihydroorotate dehydrogenase (quinone), mitochondrial (Plasmodium falciparum (isolate 3D7)) (UniProt Q08210). Put plainly: PfDHODH enzyme inhibitors, primary screen, biochemical, C-terminal His tag, absorbance 600 nm (AID 1175).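 Also: recombinant parasite enzyme with a five histidine tag at its C terminus; test concentration not given here.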 Conditions: DCIP absorbance 600 nm, higher = more signal, called active from +8 up or from −8 down.
Test [15] is described as follows: P. aeruginosa biofilm formation inhibitors, primary screen, strain PAO1, LB-PBS medium, absorbance 600 nm (AID 1176). Also: test concentration not given here. Conditions: P. aeruginosa PAO1 growth/biofilm, A600, 12 h; higher = more signal.
A short description of test [16]: S. cerevisiae RM11-1a growth modifiers, primary screen, strain RM11-1a, OD600, basal, 24 h (AID 1177).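 Also: cultures grown under basal conditions with no added stressor; test concentration not given here.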 Conditions: OD600, 24 h, higher = more signal, called active from +8 up or from −8 down.
A short description of test [17]: E. coli acrAB mutant growth effects, primary screen, E. coli filamentation inducers, strain DRC39, OD650, 24 h (AID 1178).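 Also: growth measured as culture turbidity by optical density at 650 nm; test concentration not given here.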 The settings on record: higher = more signal, called active from +8 up or from −8 down.
The nature of test [18]: E. coli acrAB mutant growth effects, primary screen, E. coli filamentation inducers, strain DRC39, OD650, 48 h (AID 1179).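 Also: screen aims at cell division blockers that make cells filament.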 Conditions: E. coli DRC39 delta-acrAB growth, higher = more signal, called active from +8 up or from −8 down.
Test [19] is described as follows: RPMI8226 myeloma cell viability, profiling panel, resazurin fluorescence, basal, 24 h, PK04 Diversity Set (AID 1180).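 Also: RPMI8826 multiple myeloma cell line at 5000 cells per well; test concentration not given here.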 Conditions: higher = more signal.
The target of test [20] is E3 ubiquitin-protein ligase XIAP (Homo sapiens) (UniProt P98170). Put plainly: XIAP binders, primary screen, biophysical, small-molecule microarray, fluorescence 635 nm (AID 1181).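 Also: score merges 667 nm emission and signal to noise over triplicate slides.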 Conditions: small-molecule microarray binding, higher = more signal.
Sequence of E3 ubiquitin-protein ligase XIAP (Homo sapiens) (P98170 whole entry, looked up): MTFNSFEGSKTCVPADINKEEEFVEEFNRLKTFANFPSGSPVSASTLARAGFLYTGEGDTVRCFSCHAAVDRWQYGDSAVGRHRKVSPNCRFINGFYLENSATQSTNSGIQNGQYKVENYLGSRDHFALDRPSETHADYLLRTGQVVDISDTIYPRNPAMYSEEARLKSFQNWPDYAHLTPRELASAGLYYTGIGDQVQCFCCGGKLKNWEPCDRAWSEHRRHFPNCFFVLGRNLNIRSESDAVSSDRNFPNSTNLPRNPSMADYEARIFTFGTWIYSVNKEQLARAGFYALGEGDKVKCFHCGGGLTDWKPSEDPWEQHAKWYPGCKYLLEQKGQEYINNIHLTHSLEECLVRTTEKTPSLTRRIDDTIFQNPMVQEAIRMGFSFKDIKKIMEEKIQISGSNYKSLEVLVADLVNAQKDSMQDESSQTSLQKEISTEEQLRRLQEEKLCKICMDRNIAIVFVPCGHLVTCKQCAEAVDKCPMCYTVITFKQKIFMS

The structures appear in SMILES notation. The source made the active and inactive calls. Unless noted, no rule for the calls is given here.

Sequence of Dihydroorotate dehydrogenase (quinone), mitochondrial (Plasmodium falciparum (isolate 3D7)) (Q08210 whole entry, looked up): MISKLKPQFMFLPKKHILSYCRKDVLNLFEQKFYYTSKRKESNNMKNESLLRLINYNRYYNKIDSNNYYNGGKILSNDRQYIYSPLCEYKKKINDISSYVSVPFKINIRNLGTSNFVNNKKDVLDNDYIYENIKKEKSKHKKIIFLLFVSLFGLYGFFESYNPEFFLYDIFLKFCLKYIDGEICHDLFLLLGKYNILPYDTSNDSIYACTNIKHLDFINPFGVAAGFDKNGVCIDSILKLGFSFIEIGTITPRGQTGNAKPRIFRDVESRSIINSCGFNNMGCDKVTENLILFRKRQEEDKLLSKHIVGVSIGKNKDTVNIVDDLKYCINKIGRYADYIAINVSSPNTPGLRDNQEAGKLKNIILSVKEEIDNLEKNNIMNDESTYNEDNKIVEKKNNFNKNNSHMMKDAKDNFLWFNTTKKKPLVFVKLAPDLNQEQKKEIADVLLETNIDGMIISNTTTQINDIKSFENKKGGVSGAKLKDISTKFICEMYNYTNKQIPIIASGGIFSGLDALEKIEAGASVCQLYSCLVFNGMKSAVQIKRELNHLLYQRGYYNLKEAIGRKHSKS

With `CCOC(=O)C[C@H]1[C@H](OC(=O)c2ccccc2-c2ccccc2)[C@@H](NC(=O)CC(C)C)c2cc(OCCCO)ccc2N1C(=O)c1ccc2ccccc2n1`, the z-score in [1] is 0.375; in [2] it was 0.556; in [3], 0.2; in test [4] it was -1.32; in [5] it was -2.05; in test [6], 0.851. Moreover, the z-score in test [7] was -0.0831 (inactive); in test [8], -0.537; in test [9], 0.32; in [10], -0.109 (inactive); in test [11] it was -0.208; in test [12], 0.706 (inactive). Moreover, the z-score in [13] was 0.0612 (inactive); in [15], -0.483 (inactive); in [16] it was -0.078 (inactive); in [17], -0.418 (inactive); in [18], -0.0818 (inactive); in test [19], -0.0139. The composite z-score was -0.112 (inactive) in test [14] and 0.0993 in [20].

`C=CCOC(=O)[C@@H]1[C@H]2C(=O)O[C@H](c3ccccc3)[C@H](c3ccccc3)N2[C@H](c2ccc(OCCOC(=O)[C@H]3C[C@H]4C(=O)N[C@@H](CC(C)C)C(=O)N4[C@H]3c3ccc(O)cc3)cc2)[C@@]12C(=O)Nc1ccc(I)cc12`: the z-score is 0.15 in test [1]; 0.325 in [2]; 1.02 in [3]; 0.38 in [4]; 1.08 in test [5]; -0.227 in test [6]. Also, the z-score in test [7] is 3.06 (inactive); in test [8], -0.952; in test [9] it was -0.838; in test [10], -0.0756 (inactive); in test [11] it was 0.206; in test [12], 1.26 (inactive). The z-score is 0.219 (inactive) in test [13]; 2.44 (inactive) in test [15]; 1.6 (inactive) in test [16]; 0.869 (inactive) in [17]; 1.2 (inactive) in test [18]; 0.597 in test [19]. In addition, the composite z-score was 0.106 (inactive) in test [14] and 0.0819 in test [20].

As for `COc1ccc([Si](C)(C)[C@H]2[C@H](CCn3cc([C@H](O)c4ccccc4)nn3)O[C@@]3(C(=O)N(Cc4cccc(N5C(=O)c6cccc7cccc5c67)c4)c4ccccc43)[C@@H]2C)cc1`, the z-score in [1] was -0.252; in test [2], 0.0344; in [3], -0.506; in test [4], -0.342; in test [5], -1.56; in test [6] it was -0.411. Besides, the z-score is -1.63 (inactive) in test [7]; -0.00407 in test [8]; -0.319 in test [9]; -0.884 (inactive) in [10]; -0.717 in test [11]; 0.807 (inactive) in [12]. The z-score is -1.98 (inactive) in test [13]; 1.42 (inactive) in test [15]; 0.378 (inactive) in test [16]; -0.0889 (inactive) in [17]; -0.216 (inactive) in test [18]; -1.47 in test [19]. The composite z-score is 0.0064 (inactive) in test [14] and -0.0516 in [20].

With `[N-]=[N+]=NCc1ccccc1C[C@@]1(C(=O)NCCN2CCOCC2)N=C(c2ccc(OCCCO)cc2)O[C@@H]1c1ccccc1N=[N+]=[N-]`, the z-score in test [1] was -1.6; in test [2], 1.61; in [3], -1.05; in test [4], -1.31; in test [5], -3.68; in test [6], 0.862. For the same molecule, the z-score was -1.38 (inactive) in test [7]; -0.923 in test [8]; -1.12 in test [9]; -0.0172 (inactive) in test [10]; -0.61 in test [11]; -1.22 (inactive) in test [12]. Besides, the z-score in test [13] was -0.37 (inactive); in test [15], 0.124 (inactive); in test [16] it was -0.304 (inactive); in test [17], 0.647 (inactive); in test [18], -0.456 (inactive); in test [19], -0.0843. The composite z-score in test [14] was 0.699 (inactive); in test [20], 0.318.

On to `NC(=O)NCC#Cc1ccc2c(c1)[C@]1(C(=O)N2)[C@H](C(=O)Nc2nc3ccccc3s2)[C@H]2C(=O)O[C@H](c3ccccc3)[C@H](c3ccccc3)N2[C@@H]1c1ccc(O)cc1`, for which the z-score in [1] is 0.234; in [2] it was 1.28; in [3], 0.28; in test [4], -0.614; in [5], 0.76; in test [6], -3.35. Besides, the z-score is 0.588 (inactive) in test [7]; -0.937 in [8]; -1.9 in test [9]; 1.78 (inactive) in [10]; 0.493 in [11]; 3.37 (inactive) in test [12]. For the same molecule, the z-score in test [13] was 0.917 (inactive); in test [15], 2.87 (inactive); in test [16], 5.05 (inactive); in [17], 0.296 (inactive); in test [18], 0.321 (inactive); in test [19], -0.253. Further, the composite z-score in test [14] is 0.9 (inactive); in test [20] it was -0.0337.

Regarding `O=C1O[C@@H](c2ccccc2)[C@@H](c2ccccc2)N2[C@@H](c3ccccc3OCCO)[C@]3(C(=O)Nc4ccc(C#CCCO)cc43)[C@@H](C(=O)N3CCN(c4ncccn4)CC3)[C@H]12`, the z-score is 0.246 in [1]; 0.986 in [2]; -0.477 in test [3]; -0.315 in [4]; -3.89 in test [5]; 0.799 in test [6]. Besides, the z-score is 0.778 (inactive) in test [7]; -1.33 in test [8]; 0.431 in test [9]; 1.13 (inactive) in test [10]; 0.261 in [11]; 1.73 (inactive) in [12]. Also, the z-score is -0.901 (inactive) in test [13]; 0.393 (inactive) in [15]; 2.47 (inactive) in test [16]; 0.245 (inactive) in test [17]; -0.289 (inactive) in test [18]; -1.7 in test [19]. The composite z-score in test [14] was 0.286 (inactive); in [20], -0.0622.

Regarding `O=C1NCC(=O)N2[C@@H]1C[C@@H](C(=O)O)[C@H]2c1ccc(O)cc1`, the z-score in test [1] is 0.391; in [2] it was -0.0074; in test [3] it was -0.084; in test [4] it was -2.79; in test [5] it was -0.0676; in [6], 0.429. For the same molecule, the z-score is -0.799 (inactive) in [7]; 0.233 in test [8]; -0.775 in test [9]; 0.249 (inactive) in [10]; 0.153 in [11]; -0.231 (inactive) in test [12]. The z-score in [13] was 0.393 (inactive); in test [15], 0.463 (inactive); in [16], 0.414 (inactive); in test [17], -0.42 (inactive); in test [18], -0.0242 (inactive); in test [19], 0.205. The values for the composite z-score in test [14] and in test [20] were -0.273 (inactive) and 0.0374, respectively.

`[N-]=[N+]=Nc1ccccc1C[C@@]1(C(=O)O)N=C(c2ccc(OCCCO)cc2)O[C@@H]1c1ccccc1`: the z-score in test [1] was -0.0649; in test [2], -0.532; in test [3] it was -0.222; in test [4], -1.78; in [5] it was -1.26; in [6] it was -1.65. The z-score in test [7] is -0.0754 (inactive); in test [8], 0.00697; in test [9], -0.187; in test [10], 0.293 (inactive); in test [11] it was 1.06; in [12] it was -2.01 (inactive). Further, the z-score in test [13] is -0.161 (inactive); in test [15], 0.342 (inactive); in test [16] it was -0.583 (inactive); in test [17], -0.26 (inactive); in test [18], -0.523 (inactive); in [19], 0.229. Moreover, the results for the composite z-score in [14] and in test [20] were 0.624 (inactive) and 0.427, respectively.

On to `CON(C)C(=O)C=C1C[C@@H](c2cccc(Cl)c2)O[C@@H](c2cccc(Cl)c2)O1`, for which the z-score in [1] was -1.5; in test [2], 0.559; in [3], -2.18; in [4], -2.44; in [5], -4.18; in test [6], 3.67. For the same molecule, the z-score in [7] is 0.748 (inactive); in [8] it was -1.09; in test [9] it was -1.16; in [10], 2.23 (inactive); in test [11] it was 0.485; in test [12], -0.283 (inactive). For the same molecule, the z-score in [13] was 0.0896 (inactive); in test [15], -0.184 (inactive); in test [16] it was 1.21 (inactive); in test [17] it was -0.471 (inactive); in test [18], 0.134 (inactive); in test [19], 0.515. In addition, the figures for the composite z-score in [14] and in test [20] were -0.558 (inactive) and -0.0827, respectively.
